Reference: the supplement of paper PMC10849652
Of roughly 7,900 targets only a part is listed; those with a hit were picked by preference. About 0.6% of all pairs of compound and target were hits.

Tests used:
Assay in all cases: log2 fold change, soluble protein after heating vs DMSO (PISA); higher = thermal stabilisation; K562 cells, 10 uM, 30 min; active = over 0.2 and 3.5 SD of the protein, either way, in both replicates (recomputed)
[1] = compound: CC1=C(C=C(C=C1)NC(=O)C2=CC(=CC=C2)C(C)(C)C#N)NC3=CC4=C(C=C3)N=CN(C4=O)C
How it was run: (§1)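 Quantification of soluble protein used TMTpro 16plex LC-MS/MS, with channel sums equalised. Samples were the supernatant after 21,000xg for 90 min of pooled aliquots from K562 cells (2×10^6 cells/mL) treated with 10 μM compound for 30 min, heated for 3 min over 48°C-58°C, and extracted in PBS with 0.5% NP-40 at 4°C. Values, from duplicates, describe thermal stability against control samples on a log2 fold-change scale.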

[2] = compound: CC1=C(C=C(C=C1)NC(=O)C2=CC(=CC=C2)N(C)C)NC(=O)C3=CC=C(C=C3)O
How it was run: as §1

[3] = compound: CC1=CC=C(C=C1)SC2=C3C=C(SC3=CN=C2)C(=O)N
How it was run: as §1

[4] = compound: CC1=NC(=CC=C1)C2=C(N=C(N2)C(C)(C)C)C3=CC4=NC=CN=C4C=C3
How it was run: as §1

Nexturastat A = compound: CCCCN(Cc1ccc(C(=O)NO)cc1)C(=O)Nc1ccccc1 [Nexturastat A]
How it was run: as §1

vemurafenib = compound: CCCS(=O)(=O)Nc1ccc(F)c(C(=O)c2c[nH]c3ncc(-c4ccc(Cl)cc4)cc23)c1F [vemurafenib]
How it was run: as §1

[5] = compound: CCCS(=O)(=O)Nc1ccc(F)c(C(=O)c2c[nH]c3ncc(Cl)cc23)c1F
How it was run: as §1

[6] = compound: CCCc1cc(C)[nH]c(=O)c1CNC(=O)c1cc(-c2ccnc(N3CCN(C)CC3)c2)cc2c1cnn2C(C)C
How it was run: as §1

givinostat = compound: CCN(CC)Cc1ccc2cc(COC(=O)Nc3ccc(C(=O)NO)cc3)ccc2c1 [givinostat]
How it was run: as §1

barasertib = compound: CCN(CCCOc1ccc2c(Nc3cc(CC(=O)Nc4cccc(F)c4)[nH]n3)ncnc2c1)CCOP(=O)(O)O [barasertib]
How it was run: as §1

[7] = compound: CC[C@@H]1C(=O)N(C)c2cnc(Nc3ccc(C(=O)NC4CCN(C)CC4)cc3OC)nc2N1C1CCCC1
How it was run: as §1

volasertib = compound: CC[C@@H]1C(=O)N(C)c2cnc(Nc3ccc(C(=O)N[C@H]4CC[C@H](N5CCN(CC6CC6)CC5)CC4)cc3OC)nc2N1C(C)C [volasertib]
How it was run: as §1

[8] = compound: CC[C@H](C)N1C=C(C2=C(C=C(C=C21)C3=CN=C(C=C3)N4CCNCC4)C(=O)NCC5=C(C=C(NC5=O)C)C)C
How it was run: as §1

epoxomicin = compound: CC[C@H](C)[C@@H](C(=O)N[C@@H]([C@@H](C)O)C(=O)N[C@@H](CC(C)C)C(=O)[C@]1(CO1)C)NC(=O)[C@H]([C@@H](C)CC)N(C)C(=O)C [epoxomicin]
How it was run: as §1

[9] = compound: CCn1c(C(=O)N(C2CC2)C2CC2)cc2c3c(ncn3C)c(Nc3cc(C)n(C)n3)nc21
How it was run: as §1

[10] = compound: CCn1cc(-c2ccnc3[nH]c(-c4cccc(CN(C)C)c4)cc23)c(-c2ccc(NC(=O)N(C)C)cc2)n1
How it was run: as §1

[11] = compound: CN(C)CC(=O)Nc1ccc2[nH]c(=O)c3ccccc3c2c1
How it was run: as §1

rosiglitazone = compound: CN(CCOC1=CC=C(C=C1)C[C@H]2C(=O)NC(=O)S2)C3=CC=CC=N3 (racemic) [rosiglitazone]
How it was run: as §1

[12] = compound: CN1C2=C(C3=C1C(=O)N(N=C3)CC4=CC(=CC=C4)N)SC(=C2)S(=O)C
How it was run: as §1

[13] = compound: CN1CCC(CNc2ccc3ncc(-c4cccc(OC(F)(F)F)c4)n3n2)CC1
How it was run: as §1

Measured: log2 fold change

CSK (UniProt P41240)
Sequence of UniProt P41240 (P41240 whole entry, looked up): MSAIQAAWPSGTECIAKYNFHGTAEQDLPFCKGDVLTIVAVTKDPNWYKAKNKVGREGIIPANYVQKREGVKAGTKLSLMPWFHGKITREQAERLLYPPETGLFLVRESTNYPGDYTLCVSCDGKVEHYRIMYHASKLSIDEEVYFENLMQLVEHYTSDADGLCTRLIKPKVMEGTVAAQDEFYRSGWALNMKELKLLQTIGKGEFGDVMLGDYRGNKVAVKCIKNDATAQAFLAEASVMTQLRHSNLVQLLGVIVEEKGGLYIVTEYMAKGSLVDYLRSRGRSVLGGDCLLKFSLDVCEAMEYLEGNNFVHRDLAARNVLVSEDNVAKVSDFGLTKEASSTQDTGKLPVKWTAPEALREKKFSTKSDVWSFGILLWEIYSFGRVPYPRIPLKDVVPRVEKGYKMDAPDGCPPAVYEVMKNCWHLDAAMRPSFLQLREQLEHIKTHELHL
inactive: [2] -0.091 | [3] -0.01 | [4] 0.019 | Nexturastat A -0.046 | vemurafenib 0.072 | [5] 0.054 | [6] 0.034 | givinostat 0.035 | barasertib 0.004 | [7] -0.132 | [8] 0.05 | epoxomicin 0.014 | [9] -0.013 | [10] -0.075 | [11] 0.024 | rosiglitazone 0.032 | [12] -0.011 | [13] -0.147
active: [1] 0.325 | volasertib -0.306

COMMD1 (UniProt Q8N668)
Sequence of UniProt Q8N668 (Q8N668 whole entry, looked up): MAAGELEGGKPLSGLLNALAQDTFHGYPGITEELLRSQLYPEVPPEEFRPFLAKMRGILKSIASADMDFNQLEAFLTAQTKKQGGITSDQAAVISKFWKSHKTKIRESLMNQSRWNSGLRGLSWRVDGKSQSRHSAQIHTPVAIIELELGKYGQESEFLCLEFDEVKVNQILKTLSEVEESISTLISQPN
inactive: [1] 0.037 | [2] -0.064 | [3] -0.048 | [4] 0.056 | Nexturastat A 0.011 | vemurafenib -0.038 | [5] 0.097 | [6] 0.056 | givinostat 0.122 | barasertib 0.057 | [7] -0.029 | volasertib -0.041 | [8] 0.054 | epoxomicin -0.071 | [9] -0.063 | [10] 0.157 | [11] 0.019 | rosiglitazone 0.016 | [13] 0.295

CA8 (UniProt P35219)
Sequence of UniProt P35219 (P35219 whole entry, looked up): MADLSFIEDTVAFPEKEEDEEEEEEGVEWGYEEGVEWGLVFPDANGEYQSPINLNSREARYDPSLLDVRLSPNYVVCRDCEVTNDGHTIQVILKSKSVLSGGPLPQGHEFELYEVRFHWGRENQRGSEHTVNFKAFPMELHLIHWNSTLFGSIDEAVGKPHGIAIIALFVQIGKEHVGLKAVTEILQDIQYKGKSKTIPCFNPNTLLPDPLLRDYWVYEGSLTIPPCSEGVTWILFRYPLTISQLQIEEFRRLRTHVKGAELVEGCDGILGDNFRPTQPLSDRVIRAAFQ
inactive: [1] -0.024 | [2] -0.081 | [3] 0.041 | [4] 0.006 | Nexturastat A -0.058 | vemurafenib 0.004 | [5] 0.02 | [6] -0.002 | givinostat 0.077 | barasertib 0.034 | [7] -0.055 | [8] 0.038 | epoxomicin 0.01 | [9] -0.035 | [10] -0.093 | [11] -0.002 | rosiglitazone 0.044 | [12] -0.099 | [13] -0.127
active: volasertib -0.329

CERS2 (UniProt Q96G23)
Sequence of UniProt Q96G23 (Q96G23 whole entry, looked up): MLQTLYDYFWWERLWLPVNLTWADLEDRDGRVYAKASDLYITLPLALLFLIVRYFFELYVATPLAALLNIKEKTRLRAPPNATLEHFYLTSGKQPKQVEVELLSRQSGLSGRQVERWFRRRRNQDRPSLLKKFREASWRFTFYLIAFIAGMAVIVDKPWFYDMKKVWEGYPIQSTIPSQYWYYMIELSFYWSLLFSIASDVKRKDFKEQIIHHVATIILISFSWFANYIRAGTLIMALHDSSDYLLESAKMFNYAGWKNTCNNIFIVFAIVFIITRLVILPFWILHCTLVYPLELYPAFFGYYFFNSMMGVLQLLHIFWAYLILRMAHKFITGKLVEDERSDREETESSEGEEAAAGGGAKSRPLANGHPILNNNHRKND
active: [13] -0.46
inactive: [1] -0.02 | [2] 0.015 | [3] 0.036 | [4] 0.019 | Nexturastat A -0.083 | vemurafenib -0.018 | [5] 0.101 | [6] -0.013 | givinostat -0.038 | barasertib -0.002 | [7] -0.148 | volasertib -0.133 | [8] 0.011 | epoxomicin 0.03 | [9] -0.004 | [10] -0.001 | [11] 0.001 | rosiglitazone 0.088 | [12] 0.007

CDC25B isoform 4 (UniProt P30305)
Sequence of UniProt P30305 (P30305 whole entry, looked up): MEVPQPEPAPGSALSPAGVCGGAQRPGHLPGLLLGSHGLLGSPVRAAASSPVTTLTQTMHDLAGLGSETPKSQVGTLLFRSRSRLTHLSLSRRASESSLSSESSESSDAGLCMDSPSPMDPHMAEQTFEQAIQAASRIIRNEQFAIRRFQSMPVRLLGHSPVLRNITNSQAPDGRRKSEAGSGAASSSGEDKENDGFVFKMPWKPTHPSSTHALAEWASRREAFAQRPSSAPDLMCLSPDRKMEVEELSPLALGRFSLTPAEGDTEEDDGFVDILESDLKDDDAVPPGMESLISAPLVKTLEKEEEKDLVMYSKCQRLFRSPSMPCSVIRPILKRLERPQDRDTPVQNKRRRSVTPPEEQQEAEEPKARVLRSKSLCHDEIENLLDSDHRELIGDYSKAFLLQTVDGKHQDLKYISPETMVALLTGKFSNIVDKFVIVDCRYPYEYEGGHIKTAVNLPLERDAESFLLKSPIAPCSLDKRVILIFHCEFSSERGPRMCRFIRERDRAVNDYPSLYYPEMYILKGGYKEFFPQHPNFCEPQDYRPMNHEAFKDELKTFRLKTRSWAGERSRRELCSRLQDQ
inactive: [1] 0.203 | [2] -0.022 | [3] -0.008 | [4] -0.004 | Nexturastat A -0.039 | vemurafenib 0.054 | [5] -0.077 | [6] -0.352 | givinostat 0.032 | barasertib -0.044 | [7] -0.003 | volasertib -0.049 | [8] -0.266 | epoxomicin 0.1 | [9] -0.031 | [10] -0.092 | [11] -0.021 | rosiglitazone -0.012 | [13] -0.081

CMTR1 (UniProt Q8N1G2)
inactive: [1] -0.012 | [2] -0.003 | [3] -0.021 | [4] 0.083 | Nexturastat A -0.069 | vemurafenib 0.03 | [5] 0.005 | [6] -0.004 | givinostat -0.062 | barasertib 0.054 | [7] -0.053 | volasertib -0.199 | [8] 0.024 | epoxomicin 0.039 | [9] -0.01 | [10] -0.049 | [11] 0.038 | rosiglitazone 0.03 | [12] -0.055 | [13] -0.037

CPSF1 (UniProt Q10570)
Sequence of UniProt Q10570 (Q10570 whole entry, looked up): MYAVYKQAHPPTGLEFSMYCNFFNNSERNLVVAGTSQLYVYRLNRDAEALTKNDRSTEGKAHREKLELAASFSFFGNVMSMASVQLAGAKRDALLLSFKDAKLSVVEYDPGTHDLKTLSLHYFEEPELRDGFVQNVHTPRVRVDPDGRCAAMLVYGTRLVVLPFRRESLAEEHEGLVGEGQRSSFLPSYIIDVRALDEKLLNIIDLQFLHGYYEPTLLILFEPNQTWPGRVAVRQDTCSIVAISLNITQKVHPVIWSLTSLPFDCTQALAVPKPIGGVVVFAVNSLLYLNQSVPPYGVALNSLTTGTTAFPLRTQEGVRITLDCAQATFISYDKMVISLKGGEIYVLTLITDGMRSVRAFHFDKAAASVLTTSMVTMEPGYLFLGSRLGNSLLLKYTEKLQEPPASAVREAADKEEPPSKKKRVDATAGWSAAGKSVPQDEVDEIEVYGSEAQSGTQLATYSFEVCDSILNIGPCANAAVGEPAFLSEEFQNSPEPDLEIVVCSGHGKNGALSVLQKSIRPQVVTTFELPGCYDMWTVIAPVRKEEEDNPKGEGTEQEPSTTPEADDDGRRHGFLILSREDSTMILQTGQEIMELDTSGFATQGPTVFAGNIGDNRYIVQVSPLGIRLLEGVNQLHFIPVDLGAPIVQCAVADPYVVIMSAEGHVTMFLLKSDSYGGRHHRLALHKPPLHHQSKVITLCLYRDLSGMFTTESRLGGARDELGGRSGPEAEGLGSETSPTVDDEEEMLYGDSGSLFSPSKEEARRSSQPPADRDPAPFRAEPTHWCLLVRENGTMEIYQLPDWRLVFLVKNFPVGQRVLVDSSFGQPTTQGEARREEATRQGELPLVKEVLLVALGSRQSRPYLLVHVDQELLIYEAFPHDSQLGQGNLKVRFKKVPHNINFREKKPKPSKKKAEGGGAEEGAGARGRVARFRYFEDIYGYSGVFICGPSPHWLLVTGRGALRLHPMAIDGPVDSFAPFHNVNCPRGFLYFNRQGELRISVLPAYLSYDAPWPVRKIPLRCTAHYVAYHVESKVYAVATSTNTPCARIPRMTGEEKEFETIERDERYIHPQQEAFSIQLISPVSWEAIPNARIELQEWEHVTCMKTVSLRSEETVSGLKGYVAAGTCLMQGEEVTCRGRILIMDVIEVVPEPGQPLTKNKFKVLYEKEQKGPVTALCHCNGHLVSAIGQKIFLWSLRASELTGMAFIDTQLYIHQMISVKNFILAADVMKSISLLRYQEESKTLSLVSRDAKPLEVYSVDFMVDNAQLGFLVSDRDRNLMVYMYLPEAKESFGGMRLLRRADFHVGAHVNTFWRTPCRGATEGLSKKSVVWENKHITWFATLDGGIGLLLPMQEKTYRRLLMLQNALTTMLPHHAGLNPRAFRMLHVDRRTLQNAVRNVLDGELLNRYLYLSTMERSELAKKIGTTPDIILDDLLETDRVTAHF
active: Nexturastat A 0.453
inactive: [1] -0.017 | [2] 0 | [3] -0.123 | [4] -0.083 | vemurafenib -0.115 | [5] 0.014 | [6] -0.005 | givinostat 0.058 | barasertib -0.024 | [7] 0.053 | volasertib -0.105 | [8] 0.031 | epoxomicin -0.038 | [9] -0.02 | [10] 0.026 | [11] -0.104 | rosiglitazone 0.011 | [12] 0.116 | [13] 0.165

CHST11 (UniProt Q9NPF2)
inactive: [1] 0.019 | [2] 0.099 | [3] 0.189 | [4] 0.047 | Nexturastat A 0.013 | vemurafenib 0.027 | [6] 0.089 | givinostat -0.029 | barasertib 0.049 | [7] -0.215 | volasertib -0.187 | [8] -0.078 | epoxomicin 0.011 | [9] 0.043 | [10] -0.017 | [11] -0.045 | rosiglitazone -0.044 | [13] 0.022
active: [5] 0.384

CLCN3 (UniProt P51790)
inactive: [1] -0.03 | [2] 0.046 | [3] 0.015 | [4] 0.034 | vemurafenib 0.014 | [5] 0.009 | [6] -0.107 | givinostat 0.02 | barasertib 0.053 | [7] 0.036 | volasertib -0.095 | [8] -0.037 | epoxomicin -0.015 | [9] 0.013 | [10] 0.065 | [11] 0.011 | rosiglitazone -0.018 | [12] -0.051 | [13] -0.213
active: Nexturastat A -0.313

CLINT1 isoform 3 (UniProt Q14677)
Sequence of UniProt Q14677 (Q14677 whole entry, looked up): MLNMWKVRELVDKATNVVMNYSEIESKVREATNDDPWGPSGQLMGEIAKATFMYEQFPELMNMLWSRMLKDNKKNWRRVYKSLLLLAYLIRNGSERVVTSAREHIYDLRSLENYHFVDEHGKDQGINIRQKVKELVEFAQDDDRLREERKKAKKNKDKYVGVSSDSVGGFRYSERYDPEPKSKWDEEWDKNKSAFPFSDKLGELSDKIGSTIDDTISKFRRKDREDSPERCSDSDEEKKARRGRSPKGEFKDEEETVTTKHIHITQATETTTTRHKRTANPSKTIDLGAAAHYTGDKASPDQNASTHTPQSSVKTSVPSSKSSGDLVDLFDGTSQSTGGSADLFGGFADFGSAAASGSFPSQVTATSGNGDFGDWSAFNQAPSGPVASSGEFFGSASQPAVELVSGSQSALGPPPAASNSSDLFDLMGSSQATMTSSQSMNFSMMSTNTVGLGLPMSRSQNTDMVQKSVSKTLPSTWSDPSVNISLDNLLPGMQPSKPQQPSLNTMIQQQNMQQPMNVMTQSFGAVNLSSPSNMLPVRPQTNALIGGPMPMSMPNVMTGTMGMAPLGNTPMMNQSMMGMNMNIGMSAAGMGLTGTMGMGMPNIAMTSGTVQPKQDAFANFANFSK
active: [13] 0.259
inactive: [1] -0.082 | [2] -0.001 | [3] -0.094 | [4] -0.09 | Nexturastat A 0.122 | vemurafenib -0.049 | [5] -0.073 | [6] -0.019 | givinostat -0.01 | barasertib -0.047 | [7] 0.17 | volasertib 0.047 | [8] -0.01 | epoxomicin -0.038 | [9] -0.006 | [10] 0.042 | [11] -0.06 | rosiglitazone -0.055 | [12] 0.075

C1D (UniProt Q13901)
Sequence of UniProt Q13901 (Q13901 whole entry, looked up): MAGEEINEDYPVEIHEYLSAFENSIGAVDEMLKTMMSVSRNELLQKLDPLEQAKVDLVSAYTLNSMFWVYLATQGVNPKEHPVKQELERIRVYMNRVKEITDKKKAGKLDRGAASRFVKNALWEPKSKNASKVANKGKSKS
inactive: [1] 0.058 | [2] 0.002 | [3] -0.015 | [4] -0.045 | Nexturastat A -0.053 | vemurafenib -0.046 | [5] -0.175 | [6] -0.019 | givinostat -0.002 | barasertib 0.104 | [7] 0.088 | volasertib 0.076 | [8] -0.034 | epoxomicin 0.02 | [9] 0 | [10] -0.021 | [11] -0.127 | rosiglitazone -0.008 | [13] 0.096

CCNB1 (UniProt P14635)
Sequence of UniProt P14635 (P14635 whole entry, looked up): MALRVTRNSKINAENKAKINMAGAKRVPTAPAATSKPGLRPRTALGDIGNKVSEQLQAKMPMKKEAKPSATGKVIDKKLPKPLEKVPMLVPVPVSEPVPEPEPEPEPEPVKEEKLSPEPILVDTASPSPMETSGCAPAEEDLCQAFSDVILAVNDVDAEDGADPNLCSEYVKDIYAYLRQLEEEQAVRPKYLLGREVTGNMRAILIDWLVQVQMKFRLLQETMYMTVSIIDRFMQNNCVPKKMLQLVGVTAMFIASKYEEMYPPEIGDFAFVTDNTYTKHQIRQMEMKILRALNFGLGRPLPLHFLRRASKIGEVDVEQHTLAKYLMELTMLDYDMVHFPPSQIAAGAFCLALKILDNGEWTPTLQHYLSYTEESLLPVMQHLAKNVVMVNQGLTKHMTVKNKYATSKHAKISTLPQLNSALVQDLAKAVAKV
inactive: [1] 0.021 | [2] -0.043 | [3] 0.011 | [4] 0 | Nexturastat A 0.017 | vemurafenib 0.03 | [5] 0.008 | [6] -0.033 | givinostat 0.007 | barasertib -0.007 | [7] 0.023 | volasertib 0.026 | [8] -0.027 | epoxomicin 0.083 | [9] -0.007 | [10] -0.004 | [11] 0.012 | rosiglitazone 0.017 | [12] -0.043 | [13] -0.032

COX5B (UniProt P10606)
inactive: [1] -0.038 | [2] -0.096 | [3] 0.037 | [4] -0.008 | Nexturastat A -0.043 | vemurafenib 0.037 | [5] -0.044 | [6] 0.013 | givinostat 0.065 | barasertib 0.034 | [7] 0.06 | volasertib -0.02 | [8] -0.047 | epoxomicin 0.192 | [9] -0.051 | [10] -0.043 | [11] -0.013 | rosiglitazone -0.01 | [12] -0.037
active: [13] 0.541

CPT2 (UniProt P23786)
active: volasertib 0.912 | [13] -0.613
inactive: [1] 0.313 | [2] -0.105 | [3] 0.035 | [4] 0.019 | Nexturastat A -0.417 | vemurafenib 0.042 | [5] 0.007 | [6] 0.016 | givinostat 0.474 | barasertib 0.013 | [7] 0.235 | [8] -0.019 | epoxomicin 0.011 | [9] 0.109 | [10] 0.384 | [11] 0.088 | rosiglitazone 0.056 | [12] -0.136

CS (UniProt O75390)
Sequence of UniProt O75390 (O75390 whole entry, looked up): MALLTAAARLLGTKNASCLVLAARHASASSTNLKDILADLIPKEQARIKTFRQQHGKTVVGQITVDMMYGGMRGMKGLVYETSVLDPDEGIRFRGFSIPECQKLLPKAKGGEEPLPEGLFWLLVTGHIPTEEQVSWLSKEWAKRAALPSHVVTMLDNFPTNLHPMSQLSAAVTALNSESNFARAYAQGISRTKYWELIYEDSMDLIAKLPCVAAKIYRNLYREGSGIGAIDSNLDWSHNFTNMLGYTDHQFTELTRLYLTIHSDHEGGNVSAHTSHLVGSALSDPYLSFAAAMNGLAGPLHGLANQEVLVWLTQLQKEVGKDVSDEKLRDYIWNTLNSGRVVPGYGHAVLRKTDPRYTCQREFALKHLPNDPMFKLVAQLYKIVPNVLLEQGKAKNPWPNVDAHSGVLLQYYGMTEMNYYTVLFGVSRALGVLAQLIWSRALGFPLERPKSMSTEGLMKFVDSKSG
active: [13] -0.222
inactive: [1] -0.026 | [2] -0.002 | [3] 0.014 | [4] 0.07 | Nexturastat A -0.125 | vemurafenib 0.023 | [5] 0.033 | [6] 0 | givinostat -0.041 | barasertib 0.027 | [7] 0.04 | volasertib 0.158 | [8] 0.027 | epoxomicin 0.01 | [9] 0.032 | [10] -0.059 | [11] 0.032 | rosiglitazone 0.083 | [12] -0.088

CCDC57 (UniProt Q2TAC2)
inactive: [1] 0.004 | [2] 0.02 | [3] 0.032 | [4] -0.01 | Nexturastat A -0.049 | vemurafenib 0 | [5] 0.013 | [6] -0.047 | givinostat 0.027 | barasertib 0.015 | [7] -0.033 | volasertib 0.012 | [8] -0.043 | epoxomicin -0.059 | [9] 0.036 | [11] -0.034 | rosiglitazone 0.018
